Records with an inconclusive call do not appear. Entries that show only a call come without a potency. Calls of active or inactive are those of the source. Calls come from the whole dose curve.
Assay: p53 small molecule agonists, cell-based qHTS assay with human liver microsomes (AID 1963577);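 note: p53 response element beta-lactamase reporter cells with liver microsomes plus NADPH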
Summary of the method: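 Cells carrying a p53-responsive bla reporter were rested 5 h (37 C, 5% CO2) before compound transfer. Human liver microsomes plus NADPH, 0.5 mg/mL final apiece, supplied metabolism during the 16 h 37 C exposure.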

For CNC(=O)Oc1ccccc1C1OCCO1, the Potency was “inactive”.
For CN(C)c1ccc(N(C)C)cc1, the Potency was “inactive”.
For Clc1ccc(C2(Cn3cncn3)OCCO2)c(Cl)c1, the Potency was “inactive”.
With Cc1cnc(C2=NC(C)(C(C)C)C(=O)N2)c(C(=O)O)c1 (stereo unspecified) the Potency was “inactive”.
With O=C(O)C(F)(F)C(F)(F)C(F)(F)C(F)(F)C(F)(F)C(F)(F)F the Potency was “inactive”.
In the case of c1ccc(N2CCNCC2)cc1, the Potency is reported as “inactive”.
For N#Cc1ccc(Cl)cc1, the Potency was “inactive”.
For CC(Cl)C(=O)O (stereo unspecified), the Potency was “inactive”.
For CCCC(=O)Cl, the Potency was “inactive”.
For COc1cc(OC)nc(Oc2cccc(Oc3nc(OC)cc(OC)n3)c2C(=O)O)n1, the Potency was “inactive”.
With CN(C)N the Potency was “inactive”.
With CC(C)CCCCCOC(=O)c1ccccc1C(=O)OCCCCCC(C)C the Potency was “inactive”.
In the case of ClC1C(Cl)C(Cl)C(Cl)C(Cl)C1Cl (stereo unspecified), the Potency is reported as “inactive”.
With Fc1cc(Br)ccc1CBr the Potency was “inactive”.
For c1ccc(OP(Oc2ccccc2)Oc2ccccc2)cc1, the Potency was “inactive”.
In the case of COc1ccc(O)c(C(C)(C)C)c1, the Potency is reported as “inactive”.
With CCCCCCCCCCCCCl the Potency was “inactive”.
With N#CSCSC#N the Potency was “inactive”.
For O=P(O)(O)CN(CP(=O)(O)O)CP(=O)(O)O, the Potency was “inactive”.
In the case of ClCCOCOCCCl, the Potency is reported as “inactive”.
In the case of BrCC(Br)c1ccccc1 (stereo unspecified), the Potency is reported as “inactive”.
In the case of [N-]=[N+]=[N-], the Potency is reported as “inactive”.
With Nc1ccc(Br)cc1 the Potency was “inactive”.
In the case of C[C@]1(O)CC[C@H]2[C@@H]3CCC4=CC(=O)CC[C@]4(C)[C@@]3(F)[C@@H](O)C[C@@]21C, the Potency is reported as “inactive”.
In the case of C[N+]1(C)CCCCC1, the Potency is reported as “inactive”.
In the case of Oc1ccc(Cl)cc1Cl, the Potency is reported as “inactive”.
